These results are taken from PubChem BioAssay (EPA / NIEHS).

Active and inactive are the calls of the source. The calls were made as follows: active = hit-call score of the fitted dose curve at least 0.9, where 1 is the maximum; inactive = score below 0.9.

Usually AC50 stands for the concentration giving half of the maximal activity seen.

The nature of this test: CCTE_Shafer_MEA_dev_per_network_spike_spike_number_mean: CCTE's Neural Network Formation Assay for Mean Number of Spikes in a Network Spike, Shafer Lab (AID 2284053). As to the method: CCTE_Shafer_MEA_dev assay is conducted using Axion Biosystems 48 well microelectrode array (MEA) plates and Maestro recording system. Each well of the MEA plate contains a grid of 16 microelectrodes embedded in the culture surface. Electrically active cells, such as neurons, can be cultured over the electrodes, and electrical activity in these cells can be recorded extracellularly. The spontaneous firing of neurons is captured from each electrode on a microsecond timescale providing both temporally and spatially precise data. […] The CCTE_Shafer_MEA_dev assay uses primary cultures of rat cortical neurons. Recordings are made on days post-plating 5, 7, 9 and 12. As these cultures mature over time, neural networks develop functional activity and form cohesive networks in which electrical activity can be highly coordinated. CCTE_Shafer_MEA_dev_per_network_spike_spike_number_mean is 1 of 19 assay components of the CCTE_Shafer_MEA_dev assay. It measures the average number of spikes (action potential firings) in a network spike (temporally-clustered group of spikes across multiple electrodes) as the number of spikes that occur within a 0.05 s time window at the peak of a network spike divided by the total number of network spikes during a recording in a microelectrode array (MEA) using Axion Biosystems Maestro 768 channel amplifier with the AxIS adaptive spike detector. To collapse across multiple recordings made on days post-plating 5, 7, 9 and 12, the trapezoidal area-under-the-curve of the component is calculated.Data from the assay component CCTE_Shafer_MEA_dev_per_network_spike_spike_number_mean was analyzed into 1 assay endpoint. This assay endpoint, CCTE_Shafer_MEA_dev_per_network_spike_spike_number_mean, was analyzed in the negative analysis fitting direction relative to DMSO as the negative control and baseline of activity. Using a type of functional reporter, gain or loss-of-signal activity can be used to understand electrical activity.
On the day prior to culture, each well was coated thoroughly with 150 uL of 0.05% polyethyleneimine (PEI, Sigma Cat P3143) in 50 mM HEPES (Sigma Cat H7523) at a pH of 8. The plate was incubated at 37C for one hour. PEI was rinsed out with 500 uL of sterile water three times. Plates were stored at 4C until the day of culture. This culture was plated at a seeding density of 1.5 x 10^5 cells/well on a 48-well MEA plate, prepared as described above. Cells were administered via a 25 uL media/laminin ([…]; Sigma Cat L2020-1MG) drop directly onto the microelectrode array, as adding the cells with the laminin results in better attachment than pre-coating with laminin. After 2 hours, an additional 475 uL of cortical media was added and the cells returned to the incubator. Exposure starts at day 0 of plating and is continued over twelve days of network development until the experiment is terminated. Cells are fed with fresh medium on DIV 5 and 9, following the recordings on those days. The entire volume of media in the well is exchanged and any vehicle or compound treatment is renewed. Complete details are found in OP-NHEERL/ISTD/SBB/TJS/2015-03-r0 (available on request, email shafer.tim@epa.gov). Measurement of the electrical activity is non-invasive, and recordings can be made from the same plate over multiple different days of the culture. In cortical neurons, this allows for the measurement of extracellular action potentials over the period during which networks form in the MEA plate.
For the compound `OCC(F)(F)C(F)(F)C(F)(F)C(F)(F)C(F)(F)C(F)(F)CO`, the compound was classed as inactive.
On the same count and under the same terms, the entry for `OC(O)C(F)(F)C(F)(F)F` is “inactive”; for `OCC(O)CC(F)(F)C(F)(F)C(F)(F)C(F)(F)F` (centres undefined) it is “inactive”; for `FC(F)(F)C(F)(F)C(F)(F)C(F)(F)C(F)(F)C(F)(F)C(F)(F)CCI` it is “inactive”.
For the compound `C=CC(=O)OCC(F)(F)C(F)(F)C(F)(F)COC(=O)C=C`, the AC50 was 4.72 µM (active).
Regarding `O=C(O)C(F)(F)C(F)(F)C(F)(F)OC(F)(F)F`, the result was inactive.
On the same count and under the same terms, under `OCC(F)(F)C(F)(F)C(F)(F)C(F)(F)C(F)(F)C(F)(F)C(F)(F)C(F)(F)CO` stands “inactive”; under `NC(O)(C(F)(F)F)C(F)(F)F`, “inactive”.
Take `C=CC(=O)OCCC(F)(F)C(F)(F)C(F)(F)C(F)(F)F`: the AC50 was 15 µM (active).
For the compound `CNS(=O)(=O)C(F)(F)C(F)(F)C(F)(F)C(F)(F)C(F)(F)C(F)(F)C(F)(F)C(F)(F)F`, the compound was called inactive.
Still for that read-out and setting: the entry for `NC(=O)C(F)(F)C(F)(F)C(F)(F)C(F)(F)C(N)=O` is “inactive”.
Same read-out and setting: the entry for `O=S(=O)(O)CCC(F)(F)C(F)(F)C(F)(F)C(F)(F)C(F)(F)C(F)(F)C(F)(F)C(F)(F)F` is “inactive”; for `CO[Si](C)(CCC(F)(F)C(F)(F)C(F)(F)C(F)(F)C(F)(F)C(F)(F)F)OC` it is “inactive”; for `O=S(=O)(O)CCC(F)(F)C(F)(F)C(F)(F)C(F)(F)F` it is “inactive”.
On the same count and under the same terms, under `CCN(CCO)S(=O)(=O)C(F)(F)C(F)(F)C(F)(F)C(F)(F)C(F)(F)C(F)(F)C(F)(F)C(F)(F)F` stands “inactive”; under `NC(=O)C(F)(F)C(F)(F)C(F)(F)F`, “inactive”.
With `NC(=O)C(F)(F)C(F)(F)C(F)(F)C(F)F`, the compound was called inactive.
Turning to `OCC(F)(F)C(F)(F)C(F)(F)CO`, the result was inactive.
Consider `OCCCCC(F)(F)C(F)(F)C(F)(F)C(F)(F)F`, for which the outcome was inactive.
